What all share (experiment): protein binding microarray; high values mean tight binding
Common to all, as to details: dsDNA, one strand shown

In experiment [1] the target is RELARELA (p65 homodimer) (Homo sapiens, UniProt Q04206 1-307).
Experiment [2] concerns the target p50p50 homodimer (Homo sapiens, UniProt P19838 7-356).
The target in experiment [3] is T1, p52p52 homodimer (Homo sapiens, UniProt Q00653 4-332).
T1 sequence: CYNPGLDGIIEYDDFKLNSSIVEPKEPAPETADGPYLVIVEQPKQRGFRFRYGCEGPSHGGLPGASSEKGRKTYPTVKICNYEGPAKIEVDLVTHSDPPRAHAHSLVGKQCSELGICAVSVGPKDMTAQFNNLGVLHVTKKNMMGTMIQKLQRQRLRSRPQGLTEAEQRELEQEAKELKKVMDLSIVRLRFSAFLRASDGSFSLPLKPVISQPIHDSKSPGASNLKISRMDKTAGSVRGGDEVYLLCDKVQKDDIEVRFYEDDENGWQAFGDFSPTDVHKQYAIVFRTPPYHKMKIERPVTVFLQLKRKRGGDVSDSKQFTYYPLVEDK

The target of experiment [4] is RELA (p65) subunit of heterodimer;p50 subunit (Homo sapiens;Homo sapiens, UniProt Q04206;P19838 1-307;7-356).
In experiment [5] the target is RELA (p65) subunit of heterodimer;p52 subunit (Homo sapiens;Homo sapiens, UniProt Q04206;Q00653 1-307;4-332).
Experiment [6] addresses RELB subunit;p50 subunit (Homo sapiens;Homo sapiens, UniProt Q01201;P19838 120-401;7-356).
Experiment [7] deals with T2, RELB subunit;p52 subunit (Homo sapiens;Homo sapiens, UniProt Q01201;Q00653 120-401;4-332).
T2 sequence 1: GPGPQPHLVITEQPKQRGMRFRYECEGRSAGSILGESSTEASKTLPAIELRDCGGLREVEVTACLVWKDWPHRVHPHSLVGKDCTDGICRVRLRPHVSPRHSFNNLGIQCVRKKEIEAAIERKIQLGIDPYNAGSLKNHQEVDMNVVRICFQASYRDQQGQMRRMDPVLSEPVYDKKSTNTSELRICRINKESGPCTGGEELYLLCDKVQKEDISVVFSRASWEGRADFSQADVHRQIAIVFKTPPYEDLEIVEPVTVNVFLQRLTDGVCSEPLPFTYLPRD
T2 sequence 2: T1 sequence

Experiment [8] addresses C-Rel subunit;p50 subunit (Homo sapiens;Homo sapiens, UniProt Q04864;P19838 1-285;7-356).
Experiment [9] addresses T3, C-Rel subunit;p52 subunit (Homo sapiens;Homo sapiens, UniProt Q04864;Q00653 1-285;4-332).
T3 sequence 1: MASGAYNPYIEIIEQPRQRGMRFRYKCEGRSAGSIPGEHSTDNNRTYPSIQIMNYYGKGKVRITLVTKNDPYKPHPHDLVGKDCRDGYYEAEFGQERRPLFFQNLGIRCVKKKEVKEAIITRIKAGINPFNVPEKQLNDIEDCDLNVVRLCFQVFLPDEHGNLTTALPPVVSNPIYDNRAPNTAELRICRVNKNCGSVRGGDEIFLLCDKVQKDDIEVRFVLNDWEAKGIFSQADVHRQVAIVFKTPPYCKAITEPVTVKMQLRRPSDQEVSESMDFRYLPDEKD
T3 sequence 2: T1 sequence

We go through 21 sequences from article PMC3218832.

Chain of p50p50 homodimer (P19838 7-356): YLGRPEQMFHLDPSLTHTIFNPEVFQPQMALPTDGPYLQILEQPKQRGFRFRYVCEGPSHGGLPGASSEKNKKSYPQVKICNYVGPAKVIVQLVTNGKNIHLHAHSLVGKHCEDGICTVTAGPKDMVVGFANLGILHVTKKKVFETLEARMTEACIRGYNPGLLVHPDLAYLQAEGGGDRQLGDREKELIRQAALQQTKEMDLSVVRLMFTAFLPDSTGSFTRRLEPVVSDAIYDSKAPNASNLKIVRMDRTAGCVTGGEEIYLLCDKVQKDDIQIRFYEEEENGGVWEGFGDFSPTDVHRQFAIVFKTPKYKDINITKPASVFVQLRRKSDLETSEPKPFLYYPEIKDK
Chain of RELA (p65) subunit of heterodimer;p50 subunit (Q04206 1-307, chain 1 of 2): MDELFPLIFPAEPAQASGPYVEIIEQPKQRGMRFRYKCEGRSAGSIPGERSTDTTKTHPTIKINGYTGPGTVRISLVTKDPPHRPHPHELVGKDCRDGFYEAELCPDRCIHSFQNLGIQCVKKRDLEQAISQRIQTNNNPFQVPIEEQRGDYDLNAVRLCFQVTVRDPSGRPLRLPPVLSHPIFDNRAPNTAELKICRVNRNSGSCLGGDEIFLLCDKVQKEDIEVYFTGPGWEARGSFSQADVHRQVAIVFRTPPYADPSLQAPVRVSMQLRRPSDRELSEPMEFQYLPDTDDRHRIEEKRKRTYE
Chain of RELA (p65) subunit of heterodimer;p50 subunit (P19838 7-356, chain 2 of 2): as the sequence (P19838 7-356) above
Chain of RELARELA (p65 homodimer) (Q04206 1-307): as the sequence (Q04206 1-307, chain 1 of 2) above

On to CGAGTCCCCCT, for which the binding signal was -0.0442 z-score in experiment [1]; 1.47 z-score in experiment [2]; 1.11 z-score in [3]; 1.66 z-score in experiment [4]; 1.39 z-score in [5]; 1.68 z-score in [6]. Further, the binding signal in experiment [7] amounted to 2.08 z-score; in [8] it was 1.47 z-score; in experiment [9], 1.15 z-score.

In the case of AAGGATATCCT, the binding signal in [1] was -0.125 z-score; in experiment [2] it was -1.04 z-score; in experiment [3] it was -0.548 z-score; in experiment [4], -0.853 z-score; in [5], -0.906 z-score; in experiment [6], -0.945 z-score. Besides, the binding signal in experiment [7] was -0.859 z-score; in experiment [8] it was -1.41 z-score; in experiment [9], -0.843 z-score.

Take AGGAGCGCCCC: the binding signal in experiment [1] was -0.227 z-score; in experiment [2], -0.229 z-score; in experiment [3], 0.018 z-score; in experiment [4] it was 0.186 z-score; in experiment [5], 0.348 z-score; in experiment [6], -0.0805 z-score. The binding signal in [7] worked out at 0.162 z-score; in experiment [8], 0.0948 z-score; in experiment [9], 0.277 z-score.

As for AGGTTTGTCCC, the binding signal came to 1.29 z-score in [1]; 0.56 z-score in experiment [2]; 0.82 z-score in experiment [3]; 0.878 z-score in experiment [4]; 0.918 z-score in experiment [5]; 0.602 z-score in experiment [6]. Further, the results for the binding signal in experiment [7], in experiment [8] and in experiment [9] were 0.621 z-score, 0.937 z-score and 0.735 z-score, respectively.

Take GAAAGACCCCC: the binding signal in experiment [1] is -0.269 z-score; in experiment [2] it was 0.985 z-score; in experiment [3], 0.754 z-score; in [4] it was 1.12 z-score; in experiment [5], 1.17 z-score; in [6] it was 0.92 z-score. The binding signal worked out at 1.03 z-score in experiment [7], 0.485 z-score in experiment [8] and 0.846 z-score in experiment [9].

As to GGGATCGTCCT, the binding signal in experiment [1] was 0.173 z-score; in experiment [2], -0.724 z-score; in [3], 0.0256 z-score; in experiment [4] it was -0.544 z-score; in experiment [5] it was -0.296 z-score; in [6], -0.598 z-score. The binding signal was -0.614 z-score in experiment [7], -0.493 z-score in experiment [8] and -0.166 z-score in experiment [9].

Regarding AGGTTTATCCT, the binding signal was -0.465 z-score in experiment [1]; -0.953 z-score in experiment [2]; -0.558 z-score in experiment [3]; -1.01 z-score in experiment [4]; -0.905 z-score in experiment [5]; -0.943 z-score in [6]. The figures for the binding signal in experiment [7], in experiment [8] and in [9] were -0.798 z-score, -1.17 z-score and -0.61 z-score, respectively.

Consider CGGGTCCTCCC, for which the binding signal in experiment [1] is -0.107 z-score; in [2], -0.467 z-score; in [3] it was -0.154 z-score; in [4] it was -0.451 z-score; in experiment [5] it was -0.038 z-score; in experiment [6], -0.526 z-score. Moreover, the results for the binding signal in experiment [7], in experiment [8] and in [9] were -0.335 z-score, -0.324 z-score and 0.0736 z-score, respectively.

As for GGAGAACCCCC, the binding signal came out at 0.892 z-score in experiment [1]; 1.01 z-score in [2]; 1.75 z-score in experiment [3]; 1.88 z-score in [4]; 1.77 z-score in [5]; 1.42 z-score in experiment [6]. Besides, the binding signal in experiment [7] worked out at 1.59 z-score; in experiment [8], 1.21 z-score; in experiment [9], 1.74 z-score.

As for AAAAGCGTCCC, the binding signal in experiment [1] was found to be 0.0306 z-score; in [2], 0.282 z-score; in [3], 0.41 z-score; in experiment [4], 0.21 z-score; in experiment [5], 0.286 z-score; in [6], 0.48 z-score. Moreover, the results for the binding signal in experiment [7], in experiment [8] and in experiment [9] were 0.821 z-score, 0.207 z-score and 0.0784 z-score, respectively.

For the sequence AGGATACCCCC, the binding signal is 0.417 z-score in experiment [1]; 1.14 z-score in [2]; 0.992 z-score in [3]; 1.34 z-score in experiment [4]; 1.29 z-score in [5]; 1.01 z-score in [6]. Further, the binding signal in experiment [7] was determined as 1.54 z-score; in [8] it was 0.882 z-score; in [9], 1.24 z-score.

Regarding AAGGGAATCCC, the binding signal in experiment [1] turned out to be 2.03 z-score; in experiment [2], 0.857 z-score; in experiment [3] it was 2.29 z-score; in experiment [4], 1.16 z-score; in experiment [5], 1.75 z-score; in experiment [6] it was 1.21 z-score. For the same sequence, the binding signal came out at 1.57 z-score in [7], 1.02 z-score in experiment [8] and 1.92 z-score in [9].

In the case of GGGGAGGTCCT, the binding signal in [1] came out at 0.546 z-score; in experiment [2] it was 0.328 z-score; in experiment [3] it was 1.26 z-score; in [4] it was 0.275 z-score; in experiment [5], 0.847 z-score; in experiment [6], 0.375 z-score. For the same sequence, the binding signal in experiment [7] came out at 0.376 z-score; in experiment [8], 0.314 z-score; in [9], 0.559 z-score.

In the case of CAAAGTCCCCT, the binding signal in experiment [1] amounted to 0.169 z-score; in [2], 1.47 z-score; in experiment [3], 1.68 z-score; in [4], 1.79 z-score; in experiment [5] it was 1.67 z-score; in experiment [6] it was 2.07 z-score. The binding signal in [7] amounted to 1.96 z-score; in experiment [8], 1.43 z-score; in [9], 1.57 z-score.

For AAGTTAGTCCT, the binding signal was -0.0878 z-score in experiment [1]; -1.56 z-score in [2]; -0.552 z-score in experiment [3]; -1.02 z-score in experiment [4]; -0.842 z-score in [5]; -1.03 z-score in experiment [6]. Further, the binding signal was -0.752 z-score in [7], -1 z-score in [8] and -0.837 z-score in [9].

As to CAAATTTTCCC, the binding signal in experiment [1] worked out at 2.86 z-score; in [2], 1.18 z-score; in experiment [3], 1.47 z-score; in [4], 1.48 z-score; in experiment [5], 1.47 z-score; in [6], 1.08 z-score. Besides, the results for the binding signal in [7], in experiment [8] and in [9] were 1.27 z-score, 1.5 z-score and 1.39 z-score, respectively.

Consider AGGGGATCCCT, for which the binding signal in experiment [1] turned out to be 1.82 z-score; in experiment [2], 1.11 z-score; in experiment [3], 2.11 z-score; in experiment [4], 2.32 z-score; in [5], 1.95 z-score; in [6], 1.58 z-score. In addition, the results for the binding signal in experiment [7], in experiment [8] and in [9] were 1.57 z-score, 1.42 z-score and 2.29 z-score, respectively.

On to AAGATAATCCT, for which the binding signal in experiment [1] is -0.605 z-score; in [2], -1.55 z-score; in experiment [3], -0.666 z-score; in experiment [4], -1.04 z-score; in [5], -0.884 z-score; in [6], -1.14 z-score. In addition, the binding signal was -0.91 z-score in experiment [7], -1.26 z-score in experiment [8] and -0.848 z-score in [9].

Regarding GGGTATATCCC, the binding signal was found to be 1.19 z-score in experiment [1]; 0.245 z-score in [2]; 2.43 z-score in experiment [3]; 0.931 z-score in experiment [4]; 1.62 z-score in experiment [5]; 0.847 z-score in [6]. Further, the binding signal in experiment [7] came to 0.92 z-score; in experiment [8] it was 0.341 z-score; in [9], 1.12 z-score.

Consider CAATAACTCCC, for which the binding signal in experiment [1] is 0.145 z-score; in [2], 0.702 z-score; in experiment [3] it was 0.0211 z-score; in [4] it was 0.38 z-score; in experiment [5] it was -0.231 z-score; in experiment [6], 0.426 z-score. Besides, the binding signal in experiment [7] is -0.00688 z-score; in experiment [8], 0.223 z-score; in experiment [9], -0.12 z-score.

In the case of CGGAACGTCCC, the binding signal in [1] was determined as 1.16 z-score; in experiment [2], 0.116 z-score; in [3] it was 0.505 z-score; in experiment [4], 0.933 z-score; in experiment [5], 0.956 z-score; in experiment [6] it was 0.184 z-score. The binding signal in [7] worked out at 0.327 z-score; in [8], 0.44 z-score; in [9], 0.748 z-score.
